Data published in PubChem BioAssay AID1021 (Emory University Molecular Libraries Screening Center, 2008).
In all, about 220,000 compounds went through this assay and about 2,100 (0.95%) were called active. The list comes from a sample in which actives are over-represented; it also holds similar structures and randomly drawn compounds. Values without a mark were called inactive.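 How the source made its calls: active means compounds that cut the binding signal by more than half at the single screening dose; inactive means the rest.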

Biological target: Induced myeloid leukemia cell differentiation protein Mcl-1 (Homo sapiens) (UniProt Q07820)
Experiment: Mcl-1/Bid binding inhibitors, primary screen, biochemical, TR-FRET, 1536-well (AID 1021);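 further: His-tagged Mcl-1 with europium anti-His antibody binding Bid BH3 peptide; 0% = Mcl-1 plus peptide wells and 100% = peptide-only wells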
Conditions: TR-FRET Mcl-1/Bid-Dy647 peptide binding, at 21.7 µM, active compounds read high

Induced myeloid leukemia cell differentiation protein Mcl-1 (Homo sapiens), sequence (Q07820 whole entry, looked up): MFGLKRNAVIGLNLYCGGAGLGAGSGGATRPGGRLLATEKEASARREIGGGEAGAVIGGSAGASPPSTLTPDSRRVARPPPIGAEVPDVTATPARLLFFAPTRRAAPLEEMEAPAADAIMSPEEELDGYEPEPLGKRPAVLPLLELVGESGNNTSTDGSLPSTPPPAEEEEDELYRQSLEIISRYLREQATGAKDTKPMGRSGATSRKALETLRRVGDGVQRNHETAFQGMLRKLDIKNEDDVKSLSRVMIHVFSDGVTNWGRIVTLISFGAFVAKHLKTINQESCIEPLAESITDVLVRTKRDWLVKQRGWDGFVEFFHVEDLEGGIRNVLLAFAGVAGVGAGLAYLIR

Structure (SMILES) | inhibition
O=C(O)COc1ccccc1/C=C1\C(=O)NC(=O)N(CCC2=CCCCC2)C1=O | 2.6%
COc1ccccc1CN1CCN(C(=O)Cc2ccccc2)CC1 | 68% (active)
O=C1NC(=O)N(c2ccccc2)C(=O)/C1=C/c1ccc([N+](=O)[O-])s1 | -21.7%
O=c1c2ccccc2nc(/C=C/c2ccco2)n1-c1ccccc1O | -66%
Cc1cccc(N2C(=O)NC(=O)/C(=C\c3cnn(-c4ccccc4)c3)C2=O)c1 | -15.1%
COc1ccc(-n2c(O)c(C(C)=Nc3ccc4c(c3)CCC4)c(=O)[nH]c2=O)cc1 | -2.41%
CC1CCCCN1Cc1cccnc1 (stereo not given) | 49.3%
CCOP(=O)(OCC)C(NC(=O)NC)C(N)=O (stereo not given) | -3.96%
COc1ccc(C(=O)C2CCCN(Cc3ccc(C)s3)C2)cc1OC (stereo not given) | -15%
CCOc1ccc(CN(CCCl)CCCl)cc1C(=O)OC | 63.2% (active)
CN1CCN(Cc2ccccc2C(F)(F)F)CC1 | -13%
CN1CCN(Cc2ccc(OC(F)(F)F)cc2)CC1 | 56.4% (active)
O=C1NC(=O)N(c2ccc(F)cc2)C(=O)/C1=C/c1ccc2c(c1)CCCN2Cc1ccccc1 | 74.2% (active)
CC1=C2C(=O)C3C(CC=C4CC(OC5OC(O)C(O)C(O)C5CO)CCC43C)C2CCC12OC1CC(C)CNC1C2C (stereo not given) | -4.26%
CNC(=O)O/N=C(\N)Cc1csc2ccc(Cl)cc12 | -11.9%
O=C(c1cc2nc(-c3ccccc3)cc(-c3ccccc3)n2n1)N1CCC2(CC1)OCCO2 | 12.9%
CC(=O)Cc1ccc(OC(C)C)cc1 | 29.9%
O=C(Cc1ccccc1[N+](=O)[O-])N1CCN(Cc2ccc3c(c2)OCO3)CC1 | -23.7%
O=C(Cc1ccccc1)N1CCN(C2CCCCCC2)CC1 | 17%
CCc1nnc(NS(=O)(=O)c2ccc(N=Cc3c(O)n(-c4ccccc4)c(=O)[nH]c3=O)cc2)s1 | -3.62%
